Compounds with a hit are over-represented: about 7.5% of the library has one in this group of screens.
Rab9 promoter act: activates the Rab9 promoter. Huh7 Rab9 promoter-luciferase reporter, luminescence, 24 h. Potency, µM (titrated, usually from 9.22 µM), without a hit: at the highest dose activation, negative = inhibition, most hits filed as activators. hit rate 2.8% among 320,000. AID 485297; note: % of control where 0% means no effect; nearly all actives have a fitted effect of over 60% in size
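Steps: seed 1500 Huh7 Rab9-luc cells per well, rest 2 h at 37 °C; add compound in DMSO; incubate 24 h; add luciferase reagent, 10 min ambient; read luminescence.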
ELG1 genotox: genotoxicity induction in ELG1-luciferase HEK293T cells; AID 504466; hit rate 1.3% among 330,000; Potency, µM (doses to about 46 µM), for inactives: at the top dose activity change, positive = activation, actives largely listed as activators; HEK293T ELG1-luciferase reporter, luminescence, 16 h; note: % of control where 0% means no effect; nearly all actives have a fitted effect of over 60% in size
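Luminescence read-out: rising ELG1-luciferase signal, reflecting elevated ELG1 protein under genetic stress, flags genotoxic compounds. Cells were treated for 16 hr at 37 °C before ONE-Glo detection.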
FLuc modulator: inhibits or activates purified firefly luciferase, miR-21 counter-screen | purified FLuc, Km substrates, luminescence inhibition | hit rate 6.9% among 360,000 | Potency, µM (highest dose often 57.5 µM), for inactives: top-dose activity change, negative = inhibition, hits mostly inhibitors | AID 588342;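 note: plate controls were vehicle for no effect and reference inhibitor for full effect; nearly all actives have a fitted effect of over 55% in size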
Target sequence (P08659 whole entry, looked up): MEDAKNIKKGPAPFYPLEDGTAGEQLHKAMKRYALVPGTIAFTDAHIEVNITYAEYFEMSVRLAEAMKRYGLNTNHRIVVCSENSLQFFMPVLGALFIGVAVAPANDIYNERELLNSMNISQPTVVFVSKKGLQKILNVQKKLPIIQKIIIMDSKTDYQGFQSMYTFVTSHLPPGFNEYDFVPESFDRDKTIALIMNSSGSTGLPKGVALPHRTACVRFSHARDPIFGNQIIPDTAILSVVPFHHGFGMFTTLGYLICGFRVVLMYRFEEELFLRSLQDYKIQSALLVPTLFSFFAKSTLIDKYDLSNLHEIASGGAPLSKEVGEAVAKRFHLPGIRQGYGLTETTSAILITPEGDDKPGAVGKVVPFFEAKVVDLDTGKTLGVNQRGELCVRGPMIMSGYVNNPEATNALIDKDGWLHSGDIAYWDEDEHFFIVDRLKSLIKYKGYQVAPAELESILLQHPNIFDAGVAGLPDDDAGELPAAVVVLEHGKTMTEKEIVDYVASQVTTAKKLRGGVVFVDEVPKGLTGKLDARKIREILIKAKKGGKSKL
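Biochemical qHTS of compounds, final roughly 60 µM downward over six points, against 10 nM purified firefly luciferase using Km concentrations of substrates (10 uM D-luciferin, 10 uM ATP) in Tris acetate pH 7.5 buffer; luminescence output.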
SMN2 splice enh: SMN2 splice variant enhancement; Potency, µM (doses to about 46.1 µM), inactives show at the top dose activity change, positive = activation, usual class: activators; hit rate 2.8% among 210,000; HEK293 SMN2-luciferase splicing reporter, luminescence, 30-36 h; note: % of control where 0% means no effect; nearly all actives have a fitted effect of over 55% in size
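HEK293 cells carry an SMN2 minigene-luciferase reporter in which exon 7 inclusion puts luciferase in frame. Cells were seeded at 2000 cells/well, attached for 10-12 hours, then exposed to compounds for 30-36 hours at 37C before ONE-Glo luminescence.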
NPC1 prom act: activates the NPC1 promoter; Huh7 NPC1 promoter luciferase reporter, 24 h; Potency, µM (series often up to 9.22 µM), for the others: top-dose activation, usual class: activators; hit rate 2.4% among 320,000; AID 485313; note: % of control where 0% means no effect; nearly all actives have a fitted effect of over 60% in size
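Cells: Huh7 expressing luciferase under the NPC1 promoter, 1500/well. Seeded 2 h, compound added, incubated 24 h at 37 °C. Luciferase reagent, 10 min ambient, then luminescence.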
Numbers without * were called inactive; u = inconclusive; x = no result given. Calls come from the whole dose curve; as a rule, active = well fitted curve in the direction sought with a large enough effect; inconclusive = small, poorly fitted or top-dose-only effect, or another doubt; inactive = no such curve, though single readings can be large; an effect the other way counts as inactive or inconclusive. Potency is the fitted concentration of half-maximal effect.

SMILES | Rab9 promoter act | ELG1 genotox | FLuc modulator | SMN2 splice enh | NPC1 prom act
Cc1ccc(/C=C2/Sc3ccc(C(=O)N4CCN(C)CC4)cc3NC2=O)cc1 | 0% | 2% | 15µM* | x | -1%
C(=C\c1ccco1)/c1nc2ccccc2[nH]1 | 0.63µM* | u | 1.9µM* | x | 3.5µM*
O=C(Nc1nc2ccccc2[nH]1)c1cccc(Cl)c1 | 0.71µM* | 16µM* | 2.1µM* | x | 1µM*
CSc1ccc(CN2CCC(C(=O)NCc3ccc(C)cc3)CC2)cc1 | -5% | -7% | 0% | x | 0%
Cc1nc(SCC(=O)Nc2nc3ccccc3s2)n[nH]1 | 24% | 12% | u | x | 24%
O=C(Nc1ccccc1C(=O)Nc1ccc(Br)cn1)c1ccccc1Cl | -8% | -3% | u | x | -4%
Cc1ccc2oc(/N=C(\N)NC(=O)C(C)(C)C)nc2c1 | -30% | 7% | 0.076µM* | x | -22%
Cc1ccc2cc(CN(Cc3nnnn3C3CCCCC3)CC3CCCO3)c(=O)[nH]c2c1 (configuration not stated) | 6% | -6% | 1% | -15% | 1%
COc1ccc(C(C)=O)cc1COc1ccc(Cl)cc1Cl | 0% | -4% | 15µM* | x | -1%
Cc1ccc(NC(=O)CN(C)S(=O)(=O)c2cccc3cccnc23)cc1 | 1% | 0% | -13% | -6% | 1%
CC1CCc2c(sc3nc(SCC(=O)O)n(-c4ccccc4)c(=O)c23)C1 (configuration not stated) | 2% | -1% | 21µM* | x | 13%
COc1ccc(NS(=O)(=O)c2ccc(NC(=O)c3ccccc3Br)cc2)nn1 | -14% | -1% | -9% | x | -2%
O=C(N/N=C/c1ccccn1)c1cc([N+](=O)[O-])cc([N+](=O)[O-])c1 | -2% | 6% | -8% | -4% | -3%
O=C1C2C3c4ccccc4C(c4ccccc43)C2C(=O)N1c1cccc2cccnc12 (configuration not stated) | -1% | 0% | -1% | -19% | 1%
CCc1ccc(C2=CC(c3cccc(OC)c3OC)n3c(nc4ccccc43)N2)cc1 (configuration not stated) | x | x | 4.3µM* | x | x
COc1ccc(C(=O)Nc2nc3ccccc3s2)c(OC)c1 | -25% | -28% | 0.015µM* | x | u
CC(=O)c1ccc(NC(=O)Nc2ccc([N+](=O)[O-])cc2)cc1 | 27% | u | -16% | 13µM* | u
Cc1cccc(Nc2nc(-c3ccccc3)c(C(=O)Nc3cccnc3)s2)c1 | 20% | -6% | 17µM* | -92% | 8%
N/C(=N\OC(=O)COc1cc(Cl)c(Cl)cc1Cl)c1ccncc1 | u | 18µM* | 13µM* | 14µM* | u
COc1cc(NC(C)=O)c2ncccc2c1[N+](=O)[O-] | -2% | -2% | 0% | -5% | -1%
CC(C)(C)NC(=O)Nc1nnc(SCC(=O)NC2CCCCC2)s1 | 20% | 1% | 11µM* | x | 17%
O=C(/C=C/Nc1cccc([N+](=O)[O-])c1)c1cccs1 | 3.2µM* | u | 1.7µM* | 16µM* | 21%
CN(C)c1ccc2c(c1)Sc1cc(N(C)C)ccc1N2C(=O)c1ccccc1 | -4% | 0% | -5% | x | -2%
c1ccc2oc(C3=NNC(=NC4CC4)SC3)cc2c1 | 0.32µM* | u | 0.76µM* | 1µM* | 0.28µM*
Fc1ccc(-c2csc(N3CCOCC3)n2)cc1 | 2.5µM* | 13% | 21µM* | x | 4µM*
SMILES | Rab9 promoter act | ELG1 genotox | FLuc modulator | SMN2 splice enh | NPC1 prom act
Nc1nc2ccccc2nc1N | 20% | u | -10% | 16% | 12%
CCOC(=O)N1CCN(C(=O)CNC(=O)c2nn(-c3ccc(OC)c(Cl)c3)c(=O)c3ccccc23)CC1 | 19% | 1% | 4.8µM* | x | 6%
O=C(O)c1cccc(NC(=S)N/N=C/c2ccccc2OCc2ccc(Br)cc2)c1 | 18% | 16% | 24µM* | u | 27%
O=C(Nc1ccc(Cl)cc1)c1csc(Cc2ccccc2)n1 | u | u | 5.4µM* | u | 22%
Cc1nc2nc(-c3ccccc3)cn2nc1C | x | x | 2.4µM* | 8.9µM* | x
COc1cc2ncnc(NCc3cccs3)c2cc1OC | -1% | 1% | 4% | -23% | -10%
Cc1cccc(C(=O)Nc2cccc(C(=O)N/N=C/c3ccccn3)c2)c1 | -5% | 0% | 19µM* | x | 0%
Oc1cc2ccccc2cc1-c1n[nH]c(=S)o1 | 14% | 8% | u | 6% | 2%
CCOc1ccc(CN2C(=O)c3ccccc3C2C(=O)NCC2CCCO2)cc1 (configuration not stated) | -14% | 2% | -1% | 18% | -1%
Cc1ccc2oc(/N=C(\N)NC(=O)C3CC3)nc2c1 | 0.45µM* | u | 0.85µM* | x | 0.63µM*
O=C(COc1ccc(F)cc1)Nc1nccs1 | 1µM* | u | 7.6µM* | 11µM* | 2µM*
C/C(=N\OCC(=O)OCC(=O)Nc1cc(S(C)(=O)=O)ccc1Cl)c1ccc2c(c1)OCO2 | 0% | 1% | 2% | x | -3%
COCCCNc1nc2ccccc2[nH]c1=O | 9% | 0% | -10% | 1% | 0%
CC(C)(C)c1ccc(-c2cc(N)n[nH]2)cc1 | -5% | 3% | 9.5µM* | -12% | 0%
CCOc1ccc(N=Cc2c(O)c3ccccc3oc2=O)cc1 | -1% | 9% | 0.85µM* | -6% | -1%
Nc1ccccc1SCc1cn2cccnc2n1 | 0% | u | -20% | u | 17%
Cc1csc(NC(=O)c2ccc(S(C)(=O)=O)cc2)n1 | u | -20% | u | -16% | u
O=C(CN1C(=O)/C(=C\c2cccc(Cl)c2)Sc2ccccc21)NCCCN1CCOCC1 | 6% | 0% | u | x | -1%
CCn1c(SCC(=O)N2CCN(C(=O)c3ccco3)CC2)nnc1C(C)C | -9% | 0% | -2% | x | 2%
COc1ccc(C(=O)NNC(=O)C(Cc2ccc(O)cc2)NC(=O)c2ccccc2NC(=O)c2ccc(OC)cc2)cc1 (configuration not stated) | -5% | 0% | u | x | -1%
CNC(=O)c1cc2cc(OC)ccc2oc1=O | 16% | 3% | -7% | -8% | -1%
Cc1cc(=O)n(CCc2ccccc2)c(O)c1C#N | u | 3% | 13µM* | 1% | 20%
COc1ccc(C(=O)/C=C/c2ccc(N3CCCCC3)c([N+](=O)[O-])c2)cc1 | 10% | 1% | -19% | -39% | 5%
CCCCc1nc2cc(C(=O)N3CCC[C@H]3CO)ccc2o1 | 24% | u | -18% | x | 28%
CC(C)(C)C(=O)Nc1ccc(-c2cnco2)cc1 | 18% | 14% | 17µM* | x | 21%
CSCC[C@H](NC(=O)Cc1c(C)c2c(cc(C)c3c(C)coc32)oc1=O)C(=O)O | -9% | 1% | 19µM* | x | -3%
COc1ccccc1CNC(=O)C(=O)NCC(c1cccnc1)N1CCN(c2ccc(F)cc2)CC1 (configuration not stated) | x | x | -11% | x | x
COc1ncnc2c1cnn2-c1ccccc1 | x | x | u | 5% | x
O=C(Nc1ccccc1O)c1ccc(NC(=O)C2CC2)cc1 | 2.8µM* | 21µM* | 12µM* | x | 3.5µM*
CNC(=O)C1CN(C(=O)c2cccc(S(=O)(=O)N3c4ccccc4CC3C)c2)c2ccccc2O1 (configuration not stated) | -5% | -3% | -2% | x | -2%

Source: PubChem BioAssay
